Screening data (PubChem)
Hits are enriched below; roughly 2.4% of the tested compounds scored in any of these assays.
HEK293 tox: qHTS of GLP-1 Receptor Inverse Agonists: Cytotox Screen; HEK293 cAMP-luciferase reporter cells, luminescence, 24 h; Potency, µM (top dose mostly 38.3 µM), inactives show at the top dose activity change, negative = inhibition, most hits filed as inhibitors; 410,000 compounds, 0.13% hits;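 also: loss of luciferase light is scored as toxicity; potency is read from the fitted curve at half-maximal effect; % is scaled to controls: 0 for no effect and ±100 for the full control effect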
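Quantitative HTS format, 1536 wells, 200 cells/uL seeded. Compounds: 23 nL, 24 h, 37 °C. Detection: luciferase reagent, luminescence at 12 min RT; decreased signal taken as cytotoxic.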
TRHR agonist: qHTS for Small Molecule Agonists and Allosteric Enhancers of Human TRH Receptor: Primary Screen for Agonists | 360,000 compounds, 0.18% hits | activation, % at 2 µM | TRHR cells, calcium flux fluo-8, FDSS agonist mode; in the data active = activation above about 30%; also: 0% is about no effect
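Read-out: compound-evoked intracellular calcium rise in TRHR cells, fluo-8 dye, kinetic FDSS fluorescence at 1 s/cycle following a 10-cycle baseline. Cells cultured overnight before dye loading (30 min–1.5 h, RT).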
GLP-1R agonist: qHTS of GLP-1 Receptor Agonists; HEK293 GLP-1R CRE-luciferase, luminescence, 4-6 h; cells express a hypersensitive GLP-1R form; Glucagon-like peptide 1 receptor (Homo sapiens), P43220; Potency, µM (titrated, usually from 45.6 µM), for inactives: at the highest dose activation, most hits filed as activators; AID 624172, 2012; 380,000 compounds, 0.007% hits; also: potency is read from the fitted curve at half-maximal effect; % of control where 0% means no effect
Target sequence (P43220 whole entry, looked up): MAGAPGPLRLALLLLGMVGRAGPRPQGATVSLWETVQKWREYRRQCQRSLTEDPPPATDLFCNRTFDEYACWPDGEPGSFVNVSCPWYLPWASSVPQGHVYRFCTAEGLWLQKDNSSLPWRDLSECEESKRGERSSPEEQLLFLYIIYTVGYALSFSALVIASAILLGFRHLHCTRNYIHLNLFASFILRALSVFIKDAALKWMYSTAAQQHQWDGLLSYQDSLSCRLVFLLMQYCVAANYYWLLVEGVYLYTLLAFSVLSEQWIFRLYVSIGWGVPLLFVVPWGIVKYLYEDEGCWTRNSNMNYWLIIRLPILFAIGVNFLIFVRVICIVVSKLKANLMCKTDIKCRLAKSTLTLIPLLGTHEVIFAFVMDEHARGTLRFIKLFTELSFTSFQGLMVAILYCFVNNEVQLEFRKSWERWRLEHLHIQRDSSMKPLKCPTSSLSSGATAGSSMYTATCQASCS
GLP1R inv ag: qHTS of GLP-1 Receptor Inverse Agonists (Inhibition Mode); Glucagon-like peptide 1 receptor (Homo sapiens), P43220; HEK293 GLP-1R CRE-luciferase, luminescence, 24 h; GLP-1R form is constitutively active; Potency, µM (top dose mostly 38.3 µM), for the others: at the highest dose activity change, negative = inhibition, actives largely listed as inhibitors; 410,000 compounds, 1.6% hits; AID 624417, 2012; also: potency is read from the fitted curve at half-maximal effect; % is scaled to controls: 0 for no effect and ±100 for the full control effect; nearly all actives have a fitted effect of over 55% in size
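Constitutively active GLP-1R drives a cAMP-responsive luciferase in stably transfected HEK293 cells; test compounds are added after overnight (12 h) attachment and left 24 hr, and signal loss in luminescence marks inhibition.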
PTHR1 agonist: qHTS for PTHR1 Agonists: Primary Screen; 410,000 compounds, 0.075% hits; Parathyroid hormone/parathyroid hormone-related peptide receptor (Homo sapiens), Q03431; HEK293 GP2 PTHR1 cells, GloSensor cAMP luminescence, 1 h; Potency, µM (top dose mostly 115 µM), for inactives: at the top dose activation, hits mostly activators; also: potency is read from the fitted curve at half-maximal effect; nearly all actives have a fitted effect of over 55% in size
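HEK-293-derived GP2 cells expressing PTHR1 and a GloSensor cAMP reporter, 3,000/well, plated overnight, given luciferin plus IBMX (each 0.5 mM as added) for 1 h at 37 °C, then compound for 1 h at 37 °C. Luminescence was read after 15 min at room temperature.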
TRHR enhancer: qHTS for Small Molecule Agonists and Allosteric Enhancers of Human TRH Receptor: Primary Screen for Enhancers | enhancement, % at 2 µM | TRHR cells, fluo-8 calcium fluorescence, EC20 TRH enhancement | Thyrotropin-releasing hormone receptor (Homo sapiens), P34981 | 360,000 compounds, 0.66% hits; in the data active = enhancement above about 30%; also: 0% is about no effect
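Enhancer read-out: after compound pinning and an initial kinetic agonist-mode read, an EC20 of TRH (10 nM final) was injected and fluo-8 calcium signal (Ex 480/Em 530) followed at 1 s/cycle for 100 cycles in TRHR-expressing cells.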
Active calls of the source: *; [ ] = remark or other dose. Unless noted, calls follow the shape of the dose curve; as a rule, active = well fitted curve in the direction sought with a large enough effect; inconclusive = small, poorly fitted or top-dose-only effect, or another doubt; inactive = no such curve, though single readings can be large; an effect the other way counts as inactive or inconclusive.

Screening COc1ccc(/C=C2\SC(=S)N(c3cccnc3)C2=O)cc1 returned HEK293 tox 1.8%, TRHR agonist 0.1, GLP-1R agonist -2.0%, GLP1R inv ag -0.3%, PTHR1 agonist inactive and TRHR enhancer -11.6.
`CCCn1c(N2CCN(Cc3ccc(Cl)cc3)CC2)nc2ccccc21` gave HEK293 tox inconclusive, TRHR agonist -0.1, GLP-1R agonist -6.2%, GLP1R inv ag 11.2µM*, PTHR1 agonist -36.2% and TRHR enhancer -3.5.
`CN1CCC(N(C)C(=O)c2sc3cc(F)ccc3c2Cl)CC1` gave HEK293 tox 5.9%, TRHR agonist 0.0, GLP-1R agonist 2.9%, GLP1R inv ag 7.08µM*, PTHR1 agonist inactive and TRHR enhancer 0.1.
Screening CN(C)c1cccc(C(=O)N(C)C2CCCN(Cc3ccccc3F)C2)c1 (stereo not given) returned HEK293 tox 4.2%, TRHR agonist 0.2, GLP-1R agonist -0.2%, GLP1R inv ag inconclusive, PTHR1 agonist -2.6% and TRHR enhancer 31.1*.
`CC(C)(C)OC(=O)N(CCc1ccccc1)Cc1ccccc1OCc1cccc(NC(=O)C2CC2)c1` gave HEK293 tox -3.0%, GLP-1R agonist 0.1%, GLP1R inv ag inconclusive and PTHR1 agonist -11.8%.
For CC(=O)N/C(=C\c1ccccc1)C(=O)Nc1ccc(O)cc1 the results were HEK293 tox 16.1%, TRHR agonist -0.3, GLP-1R agonist 4.1%, GLP1R inv ag 120.5%, PTHR1 agonist inactive and TRHR enhancer -0.4.
O=C(Nc1cccc(S(=O)(=O)N2CCCCCC2)c1)C1CCN(C(=O)c2ccc(Cl)cc2)CC1 was read as HEK293 tox -15.4%, TRHR agonist -0.1, GLP-1R agonist 12.6%, GLP1R inv ag 8.91µM*, PTHR1 agonist -26.2% and TRHR enhancer -0.5.
`O=C(Cn1cc(COc2ccccc2C(F)(F)F)nn1)c1ccc(O)cc1` gave HEK293 tox 2.6%, GLP-1R agonist -4.5%, GLP1R inv ag -0.4% and PTHR1 agonist inactive.
`CCc1ccc(S(=O)(=O)c2cn(C)c3cc(N4CCCCC4C)c(F)cc3c2=O)cc1` (stereo not given) gave HEK293 tox 2.9%, TRHR agonist -0.8, GLP1R inv ag inconclusive, PTHR1 agonist -41.8% and TRHR enhancer 2.1.
Cc1cc2c(N=NC(=O)CCc3ccccc3)c(O)[nH]c2cc1Br was read as HEK293 tox 3.3%, TRHR agonist -0.6, GLP-1R agonist 11.1%, GLP1R inv ag 29.5%, PTHR1 agonist inactive and TRHR enhancer 2.8.
For COc1ccc(CN(C(=O)c2cnccn2)C(C(=O)Nc2ccc(F)cc2)c2ccccc2)cc1 (stereo not given) the results were HEK293 tox -16.7%, TRHR agonist 1.3, GLP-1R agonist -0.3%, GLP1R inv ag 5.62µM*, PTHR1 agonist inactive and TRHR enhancer 1.2.
`O=C1CC(=O)N(CCNc2ncc(C(F)(F)F)cc2Cl)C(=O)N1` gave HEK293 tox 16.7%, TRHR agonist 0.2, GLP-1R agonist -24.6%, GLP1R inv ag 0.4%, PTHR1 agonist inactive and TRHR enhancer 5.9.
`N#Cc1ccc(NC(=O)Nc2cccc(C#N)c2)cc1` gave HEK293 tox 14.0%, TRHR agonist 3.0, GLP-1R agonist -3.7%, GLP1R inv ag inconclusive, PTHR1 agonist -77.5% and TRHR enhancer 3.6.
For O=C(NCc1cccnc1)/C(=C\c1ccc(-c2cccc(Cl)c2)o1)S(=O)(=O)c1ccccc1 the results were HEK293 tox inconclusive, TRHR agonist 0.4, GLP-1R agonist -24.1%, GLP1R inv ag 2µM*, PTHR1 agonist -42.8% and TRHR enhancer -8.7.
`Cc1ccc([C@H]2C(C(=O)O)=CC[C@@H](c3ccc(Cl)c(Cl)c3)N2S(=O)(=O)c2ccc(C)cc2)cc1` gave HEK293 tox -11.2%, GLP-1R agonist -2.0%, GLP1R inv ag 10µM* and PTHR1 agonist -11.5%.
Screening COc1ccc(-c2nnn(CC(=O)N(C3CCCC3)C(C)C(=O)NC3CCCC3)n2)cc1OC (stereo not given) returned HEK293 tox -6.3%, TRHR agonist 0.3, GLP-1R agonist 9.6%, GLP1R inv ag 31.8%, PTHR1 agonist -21.9% and TRHR enhancer -8.3.
`O=S(=O)(Nc1ccc(-c2ccc(N3CCCC3)nn2)cc1)c1ccc(Cl)cc1` gave HEK293 tox -3.1%, TRHR agonist -0.5, GLP1R inv ag inconclusive, PTHR1 agonist -8.2% and TRHR enhancer 1.8.
CCN(CC)CC(O)Cn1c(C)c(-c2ccccc2)c2cc([N+](=O)[O-])ccc21 (stereo not given) was read as HEK293 tox inconclusive, TRHR agonist 3.9, GLP-1R agonist 1.7%, GLP1R inv ag 4.47µM*, PTHR1 agonist inactive and TRHR enhancer 1.5.
Screening COc1cccc(CN(C)CC(=O)NCc2ccc(C)cc2)c1 returned HEK293 tox 5.4%, TRHR agonist -0.7, GLP-1R agonist 28.9%, GLP1R inv ag inconclusive, PTHR1 agonist -21.7% and TRHR enhancer -3.1.
Screening Cc1ccc(-c2c(C(=O)NCCc3ccc(Cl)cc3)oc(=O)c3ccccc23)cc1 returned HEK293 tox 4.9%, TRHR agonist 1.3, GLP-1R agonist -11.3%, GLP1R inv ag 4.47µM*, PTHR1 agonist 16.9% and TRHR enhancer -0.3.
COc1ccc(CNC(=O)COC(=O)CNC(=O)c2sc3ccccc3c2Cl)cc1OC was read as HEK293 tox -2.9%, TRHR agonist -0.8, GLP-1R agonist 10.9%, GLP1R inv ag 2.7%, PTHR1 agonist -11.5% and TRHR enhancer 6.7.
For c1ccc2nc(-c3nc4ccccc4[nH]3)ccc2c1 the results were HEK293 tox -2.2%, TRHR agonist -1.4, GLP-1R agonist -22.2%, GLP1R inv ag 10µM*, PTHR1 agonist -23.3%[57.5 µM] and TRHR enhancer -4.3.
Screening COc1ccc(/C=C2\SC(=N)N(c3nccs3)C2=O)cc1OC returned HEK293 tox -28.6%, TRHR agonist -0.5, GLP-1R agonist 32.6%, GLP1R inv ag 10µM*, PTHR1 agonist inactive and TRHR enhancer 2.4.
For CCCNC1=C(N(C(C)=O)c2cccc(F)c2)C(=O)c2ccccc2C1=O the results were HEK293 tox inconclusive, TRHR agonist -0.2, GLP-1R agonist -39.6%, GLP1R inv ag 8.91µM*, PTHR1 agonist inactive and TRHR enhancer -3.1.
